Several values for one entry are separate records, joined by “and”; a condition that tells them apart may be missing. Identical values can stand only once. Records with an inconclusive call do not appear. Activity calls are given as the source filed them. Calls come from the whole dose curve; as a rule, active = well fitted cell-killing curve with a large enough effect; inconclusive = small, poorly fitted or top-dose-only effect; inactive = flat fitted curve, though single readings scatter.
Assay: Cellular viability qHTS for adrenocortical cancer (ACC) cell line SW-13 (AID 1963989); note: nearly all actives have a fitted effect of over 65% in size;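 for activity (max response): cells grown in serum-free medium with ITS supplement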
Conditions: SW-13 ACC cells viability, CellTiter-Glo, 48 h; activity (max response): active compounds read low
Method in brief: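 Luminescent ATP read-out (CellTiter-Glo, 20 min at room temperature) measured metabolically competent SW-13 cells after 48 h compound treatment. Final concentrations spanned up to 46 uM; bortezomib served as positive control.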
In the case of `COCCN1CCN(Cc2ccc(-c3n[nH]c4c3C(=O)c3c(NC(=O)NN5CCOCC5)cccc3-4)cc2)CC1`, the Potency is reported as 0.316 µM (active).
In the case of `Cc1cc(C)nc(NS(=O)(=O)c2ccc(N)cc2)n1`, the activity (max response) is reported as 6.1% (inactive).
For `O=C(Nc1ccc(C(=O)O)c(O)c1)c1ccccc1`, the activity (max response) was 1.55% (inactive).
For `Nc1ncnc2c1ncn2[C@@H]1O[C@H](CO)[C@@H](O)[C@H]1O`, the activity (max response) was -13.6% (inactive).
In the case of `C[C@H]1O[C@@H](n2cc(F)c(=O)[nH]c2=O)[C@H](O)[C@@H]1O`, the activity (max response) is reported as -3.76% (inactive) and -5.78% (inactive).
For `CCc1nnc(NS(=O)(=O)c2ccc(N)cc2)s1`, the activity (max response) was 4.19% (inactive).
With `C=CC(=O)Nc1cc(N2CCN(CC)CC2)ccc1Nc1cc(N(C)C(=O)Nc2c(Cl)c(OC)cc(OC)c2Cl)ncn1` the activity (max response) was -15% (inactive).
In the case of `Nc1ncnc2nc[nH]c12`, the activity (max response) is reported as 2.49% (inactive).
For `COc1cc(NS(C)(=O)=O)ccc1Nc1c2ccccc2nc2ccccc12`, the Potency was 5.62 µM (active).
With `CCN(c1cc(-c2ccc(CN3CCOCC3)cc2)cc(C(=O)NCc2c(C)cc(C)[nH]c2=O)c1C)C1CCOCC1` the activity (max response) was -2.62% (inactive).
In the case of `CC(NN)c1ccccc1` (configuration not stated), the activity (max response) is reported as -4.01% (inactive).
With `O=C1NC(=O)[C@@H](c2c[nH]c3ccccc23)[C@H]1c1cn2c3c(cccc13)CCC2` the Potency was 0.398 µM (active).
In the case of `NC(=O)c1cc[n+](CC2=C(C(=O)[O-])N3C(=O)[C@@H](NC(=O)Cc4cccs4)[C@H]3SC2)cc1`, the activity (max response) is reported as 11.8% (inactive).
For `CCCCNc1ccc(C(=O)OCCN(C)C)cc1`, the activity (max response) was 4.21% (inactive).
With `C/C(=C\c1csc(C)n1)[C@@H]1C[C@@H]2O[C@]2(C)CCC[C@H](C)[C@H](O)[C@@H](C)C(=O)C(C)(C)[C@@H](O)CC(=O)N1` the Potency was 3.16 µM (active).
For `CC(CSC(=O)c1ccccc1)C(=O)N1C[C@@H](Sc2ccccc2)C[C@H]1C(=O)O` (some centres not stated), the activity (max response) was -2.01% (inactive).
In the case of `CCCc1ccc(OCC(=O)N2CCN(C(=O)COc3ccc(CCC)cc3OC)CC2)c(OC)c1`, the activity (max response) is reported as 4.95% (inactive).
In the case of `CCOc1ccc(NC(C)=O)cc1`, the activity (max response) is reported as -8.62% (inactive).
In the case of `Nc1ccc(O)c(C(=O)O)c1`, the activity (max response) is reported as 6.74% (inactive).
In the case of `CC(C)n1c(=O)cc(N[C@@H](C)c2ccccc2)[nH]c1=O`, the activity (max response) is reported as 6.06% (inactive).
With `COc1cc2c(cc1OC)CN(C(=O)[C@H](C)N[C@@H](CCc1ccccc1)C(=O)O)[C@H](C(=O)O)C2` the activity (max response) was 4.46% (inactive).
For `CCOc1ccc2ccccc2c1C(=O)N[C@@H]1C(=O)N2[C@@H]1SC(C)(C)[C@@H]2C(=O)O`, the activity (max response) was 2.64% (inactive).
For `CCOC(=O)[C@@](C)(N)Cc1ccc(O)c(O)c1`, the activity (max response) was -4.97% (inactive).
With `CN1C(CCl)Nc2cc(Cl)c(S(N)(=O)=O)cc2S1(=O)=O` (configuration not stated) the activity (max response) was -4.04% (inactive).
For `CC(=O)O[C@]1(C(C)=O)CC[C@H]2[C@@H]3C=C(Cl)C4=CC(=O)CC[C@]4(C)[C@H]3CC[C@@]21C`, the activity (max response) was -0.809% (inactive).
For `Cc1ccc(Sc2ccccc2N2CCNCC2)c(C)c1`, the Potency was 25.1 µM (active).
In the case of `CC(C)=CCC/C(C)=C/CC/C(C)=C/C(=O)OCC(=O)[C@@]1(O)CC[C@H]2[C@@H]3CCC4=CC(=O)C=C[C@]4(C)[C@H]3[C@@H](O)C[C@@]21C`, the activity (max response) is reported as 9.99% (inactive).
With `COCCOc1ccc(N2CCN(CCn3ncc4c3nc(N)n3nc(-c5ccco5)nc43)CC2)cc1` the activity (max response) was -19.9% (inactive).
For `Nc1cccc2c1CN([C@H]1CCC(=O)NC1=O)C2=O`, the activity (max response) was -17.5% (inactive).
In the case of `Cc1[nH]nc2ncc(C(=O)N3CCC[C@H]3c3ccc(Cl)cc3)cc12`, the activity (max response) is reported as -6.61% (inactive).
In the case of `CCc1c(C(=O)NNC(=O)[C@@H](O)c2cc(F)cc(F)c2)ccc(O)c1C`, the activity (max response) is reported as -4.91% (inactive).
With `COc1cc(N2CCC(N3CCN(C)CC3)CC2)ccc1Nc1ncc(Cl)c(Nc2ccccc2P(C)(C)=O)n1` the Potency was 1 µM (active).
With `C/C=C/C=N/NC(=O)c1ccncc1` the activity (max response) was -0.764% (inactive).
For `C#C[C@]1(O)CC[C@H]2[C@@H]3CCc4cc(OC5CCCC5)ccc4[C@H]3CC[C@@]21C`, the activity (max response) was -6.39% (inactive).
In the case of `CCNC(=O)Nc1ncc(-c2cc(-c3c(C)cc(OC)cc3C)nc(-c3cnccn3)n2)s1`, the activity (max response) is reported as -7.82% (inactive).
For `COc1cc(N2CCC(N)CC2)ccc1Nc1ncc(Cl)c(-c2c[nH]c3ccccc23)n1`, the Potency was 3.16 µM (active).
With `O=S1(=O)OC(c2ccc(O)cc2)(c2ccc(O)cc2)c2ccccc21` the activity (max response) was -5.64% (inactive).

Source: PubChem BioAssay (NCATS)
% is set by controls: 0 for no effect and ±100 for the full control effect; potency is the fitted concentration of half-maximal effect.
